Source: PubChem BioAssay (NCI)
Compounds without any hit were thinned out: in the full panel of roughly 83,000, 20% have a hit.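 Single-dose data. Exposure time 48 hours. Values below 10 considered active.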

Assays:
Assay in all cases: NCI-60 one-dose screen, 48 h (100 = growth as untreated, 0 = no growth, -100 = all killed)
Details in all cases: 10 µM unless noted
HCT-15 colon = tested on: HCT-15 colon
HT29 colon = tested on: HT29 colon
SNB-75 CNS = tested on: SNB-75 CNS
SNB-19 CNS = tested on: SNB-19 CNS
PC-3 prostate = tested on: PC-3 prostate
SK-MEL-5 melanoma = tested on: SK-MEL-5 melanoma
UACC-62 melanoma = tested on: UACC-62 melanoma
SK-MEL-28 melanoma = tested on: SK-MEL-28 melanoma

Measured: growth

CC1(n2nnnc2N2CCCN(c3ncccc3N)CC2)CCC1
inactive: HCT-15 colon 58.3% | HT29 colon 108% | SNB-75 CNS 81.7% | SNB-19 CNS 98.6% | PC-3 prostate 75.3% | SK-MEL-5 melanoma 86.3% | UACC-62 melanoma 94.9% | SK-MEL-28 melanoma 100%

N#Cc1c(-c2ccc(O)cc2)c2c(N)nn(-c3ccccc3)c2[nH]c1=O
inactive: HCT-15 colon 109% | HT29 colon 111% | SNB-75 CNS 104% | SNB-19 CNS 99.8% | PC-3 prostate 102% | SK-MEL-5 melanoma 98% | UACC-62 melanoma 96% | SK-MEL-28 melanoma 109%

C#CCn1c(C)cc(C)c(C#N)c1=O
inactive: HCT-15 colon 105% | HT29 colon 120% | SNB-75 CNS 103% | SNB-19 CNS 95.4% | PC-3 prostate 104% | SK-MEL-5 melanoma 104% | UACC-62 melanoma 99% | SK-MEL-28 melanoma 109%

CC(C)(C)c1[nH]nc2c1C(c1cc3ccccc3[nH]c1=O)Nc1cc(C(=O)OCc3ccccc3)ccc1N2 (configuration not stated)
inactive: HCT-15 colon 55.3% | HT29 colon 62.1% | SNB-75 CNS 71.7% | SNB-19 CNS 61.7% | PC-3 prostate 41.4% | SK-MEL-5 melanoma 39.3% | UACC-62 melanoma 49.1% | SK-MEL-28 melanoma 77.2%
